Measurements: PubChem BioAssay (NCATS)
Inconclusive results are not listed. The source made the active and inactive calls. Calls come from the whole dose curve; as a rule, active = well fitted cell-killing curve with a large enough effect; inconclusive = small, poorly fitted or top-dose-only effect, or effect the other way; inactive = no such curve, though single readings can be large or run the other way.

Experiment: Quantitative High-Throughput drug screen in 47 multiple myeloma cell lines against the NCATS MIPE library collection: KMS28PE_JCRB cell viability assay (AID 1918983); note: nearly all actives have a fitted effect of over 35% in size
Settings: KMS28PE multiple myeloma viability, CellTiter-Glo ATP, 48 h; series mostly up to 45.8 µM
Text: PI: Beverly A. Mock Ph.D.
Laboratory of Cancer Biology and Genetics,
Center for Cancer Research, National Cancer Institute,
National Institute of Health, Bethesda, Maryland
Drug resistance and disease progression are common in multiple myeloma (MM) patients, underscoring the need for new therapeutic combinations. […] We hypothesized that effective combinations would reduce MYC expression and enhance p16 activity. […] These preclinical data identify potentially useful drug combinations for evaluation in drug-resistant MM and reveal potential mechanisms of combined drug sensitivity.
Described herein is the primary MIPE qHTS used to cherrypick compounds. Validated compounds were then further tested for potential synergistic activiy.
[1] Peat TJ, Gaikwad SM, Dubois W, Gyabaah-Kessie N, Zhang S, Gorjifard S, Phyo Z, Andres M, Hughitt VK, Simpson RM, Miller MA, Girvin AT, Taylor A, Williams D, D'Antonio N, Zhang Y, Rajagopalan A, Flietner E, Wilson K, Zhang X, Shinn P, Klumpp-Thomas C, McKnight C, Itkin Z, Chen L, Kazandijian D, Zhang J, Michalowski AM, Simmons JK, Keats J, Thomas CJ, Mock BA. Drug combinations identified by high-throughput screening promote cell cycle transition and upregulate Smad pathways in myeloma. Cancer Lett. 2023 Aug 1;568:216284. doi: 10.1016/j.canlet.2023.216284. Epub 2023 Jun 24. PMID: 37356470; PMCID: PMC10408729.
SEQUENCE No. (e.g., 1, 2, 3, etc.); […] (e.g., Cells, Incubation, Reagent, etc.); VALUE and DESCRIPTION.
1; Cells; 5 uL; white, solid bottom 1536-well Greiner assay plate.
2; Compounds; 23 nL; Kalypsis pin tool (Wako USA) equipped with a 1536-well pin head to transfer to the assay plates.
3; Incubation; 48 hours; 37C incubation.
4; Reagent;5uL; CellTiter Glo (Promega).
5; Detector; 425V; Luminescence; Viewlux PerkinElmer.
NOTES (numbers refer to Sequence numbers above)
1. The cell-based screening methods employed in this study were like those previously published. Briefly, the corresponding myeloma cell lines were screened in 1,536-well plates with 500 cells, 5-uL per well for inhibition of cell viability (assessed by measuring ATP levels with CellTiterGlo).
2. NCATS MIPE 4.0 library of approved and investigational drugs were added using the Kalypsis pin tool. Wells treated with DMSO only for 100% viability and media only for 0% viability were used as controls.
3. The assay plates were covered and incubated for 48 hours in a 37C, 5% CO2 incubator with controlled humidity.
4. After 48 hours, CellTilter-GloTM luminescent substrate mix (Promega) reagent was added to the assay plate and plates we incubated for 5 min at room temperature.
5. Signal was measured as median relative luminescence units on a ViewLux (PerkinElmer) multiplate reader.
[1] Heske CM, Davis MI, Baumgart JT, Wilson K, Gormally MV, Chen L, Zhang X, Ceribelli M, Duveau DY, Guha R, Ferrer M, Arnaldez FI, Ji J, Tran HL, Zhang Y, Mendoza A, Helman LJ, Thomas CJ. Matrix Screen Identifies Synergistic Combination of PARP Inhibitors and Nicotinamide Phosphoribosyltransferase (NAMPT) Inhibitors in Ewing Sarcoma. Clin Cancer Res. 2017 Dec 1;23(23):7301-7311. doi: 10.1158/1078-0432.CCR-17-1121. Epub 2017 Sep 12. PMID: 28899971; PMCID: PMC6636827.
Potency is the fitted concentration of half-maximal effect.

| SMILES | Potency |
| --- | --- |
| C[C@H]1C[C@@H]2[C@@H]([C@@H](O)C[C@@]3(C)[C@H]2CC[C@]3(O)C(=O)CO)[C@@]2(C)C=CC(=O)C=C12 | inactive |
| CCOc1ccccc1OCCNC(C)Cc1ccc(OC)c(S(N)(=O)=O)c1 (stereo not given) | inactive |
| O=C(Nc1cn[nH]c1-c1nc2ccc(CN3CCOCC3)cc2[nH]1)NC1CC1 | 7.43 µM (active) |
| O=C(C=Cc1cccc(S(=O)(=O)Nc2ccccc2)c1)NO | 3.82 µM (active) |
| CC1(C)CC(=O)c2c(C(F)(F)F)nn(-c3ccc(C(N)=O)c(NC4CCC(OC(=O)CN)CC4)c3)c2C1 (stereo not given) | 0.235 µM (active) |
| O=c1c2ccccc2nc2n1CCc1c-2[nH]c2ccccc12 | inactive |
| Cc1cc(N2CCOCC2)cc2[nH]c(-c3c(NC[C@@H](O)c4cccc(Cl)c4)cc[nH]c3=O)nc12 | 0.332 µM (active) |
| c1cc(-c2cnn3cc(-c4ccc(OCCN5CCCCC5)cc4)cnc23)ccn1 | 11.8 µM (active) |
| CS(=O)(=O)c1ccc(-c2cnc(N)c(C(=O)Nc3ccccc3)n2)cc1 | inactive |
| CCS(=O)(=O)c1cccc(-c2cc(C(=O)NC3CCN(C)CC3)c(C)c3[nH]c4ncc(C)cc4c23)c1 | 1.87 µM (active) |
| COc1cc2ncnc(Nc3ccc(F)c(Cl)c3)c2cc1NC(=O)C=CCN1CCCCC1 | 23.5 µM (active) |
| C[C@@H]1CN(CC(=O)Nc2ccc3c(c2)Cc2cccc(-c4cc(=O)cc(N5CCOCC5)o4)c2S3)C[C@H](C)O1 | 9.35 µM (active) |
| O=C(CCCCCCC(=O)Nc1ccc([C@H]2O[C@@H](CSc3nc(-c4ccccc4)c(-c4ccccc4)o3)C[C@@H](c3ccc(CO)cc3)O2)cc1)NO | 16.6 µM (active) |
| Cn1c(CNc2ccc(C(=N)N)cc2)nc2cc(C(=O)N(CCC(=O)O)c3ccccn3)ccc21 | inactive |
| Nc1ccccc1NC(=O)c1ccc(CNc2nccc(-c3cccnc3)n2)cc1 | 2.96 µM (active) |
| NC(=O)Nc1cc(-c2cccc(F)c2)sc1C(=O)N[C@H]1CCCNC1 | 2.64 µM (active) |
| CC(C)c1ccc(Cn2ccc3c4c(N)nc(NC5CC5)nc4ccc32)cc1 | 9.35 µM (active) |
| Fc1cc(-c2cccc3ncc(-c4cnn(C5CCNCC5)c4)nc23)cc(F)c1CN1CCOCC1 | 23.5 µM (active) |
| COc1cc(OC2CCN(C)CC2)ccc1Nc1ncc2c(n1)n(C1CCCC1)c(=O)n2C | 16.6 µM (active) |
| O=c1[nH]c(=O)n(C2CCCO2)cc1F (stereo not given) | inactive |

| SMILES | Potency |
| --- | --- |
| N#Cc1c(O)c2c(-c3ccc(-c4ccccc4O)cc3)csc2[nH]c1=O | 13.2 µM (active) |
| Nc1ccc(S(=O)(=O)Nc2ncccn2)cc1 | inactive |
| O=C(NC1CCNCC1)c1[nH]ncc1NC(=O)c1c(Cl)cccc1Cl | 0.235 µM (active) |
| CN(C)Cc1c(C(=O)NCCOc2ccc(C(=O)NO)cc2)oc2ccccc12 | 0.743 µM (active) |
| Cn1cncc1[C@@](N)(c1ccc(Cl)cc1)c1ccc2c(c1)c(-c1cccc(Cl)c1)cc(=O)n2C | 8.33 µM (active) |
| CC(C)(O)CCc1ccc(OCc2cc(-c3cccc(OC(F)F)c3)c3ncccc3c2)cc1 | inactive |
| Cc1cn2cc(C(=O)N(C)CCO)cc(N[C@@H]3CCOc4cccc(C)c43)c2n1 | inactive |
| CC(C)CC(=O)Nc1n[nH]c2c1CN(C(=O)C1CCN(C)CC1)C2(C)C | 1.18 µM (active) |
| CN1CCN(Cc2ccc(NC(=O)Nc3ccc(Oc4cc(NC(=O)C5CC5)ncn4)cc3)cc2C(F)(F)F)CC1 | 0.372 µM (active) |
| Cc1nc(N)ncc1-c1nc(N2CCOCC2)c2sc(C(C)(C)O)cc2n1 | 0.118 µM (active) |
| C1=CCOCc2cc(ccc2OCCN2CCCC2)Nc2nccc(n2)-c2cccc(c2)OCC1 | 3.72 µM (active) |
| COC(=O)c1ccc2c(C(=Nc3ccc(N(C)C(=O)CN4CCN(C)CC4)cc3)c3ccccc3)c(O)[nH]c2c1 | 7.43 µM (active) |
| Nc1ncnc2c1c(-c1cccc(OCc3ccccc3)c1)cn2C1CC(CN2CCCC2)C1 (stereo not given) | 1.05 µM (active) |
| CC(C)c1ccccc1Cc1cc(C(=O)Nc2ccc(S(=O)(=O)c3ccccc3C(C)(C)C)cc2)c(O)c(O)c1O | 16.6 µM (active) |
| COC(=O)[C@]12CCC(C)(C)C[C@@H]1[C@@H]1C(=O)C=C3[C@@]4(C)C=C(C#N)C(=O)C(C)(C)[C@@H]4CC[C@@]3(C)[C@]1(C)CC2 | 0.526 µM (active) |
| COc1cc2ncn(-c3cc(OCc4ccccc4C(F)(F)F)c(C(N)=O)s3)c2cc1OC | 16.6 µM (active) |
| CC(=O)OCC(=O)[C@@]1(O)[C@H](C)C[C@H]2[C@@H]3C=C(C)C4=Cc5c(cnn5-c5ccccc5)C[C@]4(C)[C@@H]3[C@@H](O)C[C@@]21C | 20.9 µM (active) |
| C=CC(=O)Nc1cc2c(Nc3ccc(F)c(Cl)c3)ncnc2cc1C#CC(C)(C)N1CCN(C)CC1 | 0.833 µM (active) |
| COc1ccc2c(OCc3nnc4ccc(-c5ccccc5)nn34)ccnc2c1 | inactive |
| C[C@@H](Oc1cc(-n2cnc3ccc(CN4CCN(C)CC4)cc32)sc1C(N)=O)c1ccccc1C(F)(F)F | 0.0935 µM (active) |
